Drawing on PubChem BioAssay (Tox21), this text covers Potency and activity change, negative = inhibition for eleven compounds.

Test [1] in a line: Caspase-3/7 induction in CHO-K1 cells by small molecules, qHTS assay (AID 1346980). Also: nearly all actives have a fitted effect of over 15% in size. The gist of the method:
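Wild-type CHO-K1 cells exposed to compounds for 17hr at 37 C, 5% CO2. Caspase-3/7 activity then measured by Caspase-Glo 3/7 luminescence after 30min at room temperature.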

Test [2] is described as follows: Caspase-3/7 induction in HepG2 cells by small molecules, qHTS cell viability counter screen (AID 1346981). Also: nearly all actives have a fitted effect of over 30% in size. Also: potency is read from the fitted curve at half-maximal effect. The method, boiled down:
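Cell viability is measured as a cytotoxicity counter screen alongside the Caspase-Glo 3/7 readout in identical wells. Wild-type HepG2 cells are treated with test compounds for 16 hr at 37 C before CellTiter-Fluor addition and a 1-hr incubation.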

In test [3] the target is Nuclear receptor subfamily 1 group I member 2 (Homo sapiens) (UniProt O75469). Nature of the test: Human pregnane X receptor (PXR) small molecule agonists, qHTS assay (AID 1346982). Also: nearly all actives have a fitted effect of over 35% in size. Also: potency is read from the fitted curve at half-maximal effect. The gist of the method: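 Cells: HepG2 stably carrying PXR-Luc. Medium held 5% charcoal-stripped FBS. Compounds in DMSO added after 5 hr plating, incubated 24 hr, then luminescence quantified with ONE-Glo.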
Sequence of Nuclear receptor subfamily 1 group I member 2 (Homo sapiens) (O75469 whole entry, looked up): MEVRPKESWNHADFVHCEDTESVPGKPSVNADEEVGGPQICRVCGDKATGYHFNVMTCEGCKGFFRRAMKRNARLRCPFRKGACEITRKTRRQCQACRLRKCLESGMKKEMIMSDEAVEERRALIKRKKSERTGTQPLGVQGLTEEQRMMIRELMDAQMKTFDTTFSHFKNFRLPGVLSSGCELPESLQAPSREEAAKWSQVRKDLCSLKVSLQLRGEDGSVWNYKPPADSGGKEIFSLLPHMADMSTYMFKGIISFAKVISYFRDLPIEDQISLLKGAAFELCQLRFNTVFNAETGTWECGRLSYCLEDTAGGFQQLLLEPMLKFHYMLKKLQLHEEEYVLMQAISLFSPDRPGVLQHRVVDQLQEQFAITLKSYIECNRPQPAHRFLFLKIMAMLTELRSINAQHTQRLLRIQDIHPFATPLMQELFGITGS

Test [4] has as its target Cytochrome P450 2D6 (Homo sapiens) (UniProt P10635). Nature of the test: Cytochrome P450 Family 2 Subfamily D Member 6 (CYP2D6) small molecule antagonists: luciferase reporter qHTS assay (AID 1671196). Also: nearly all actives have a fitted effect of over 50% in size. Also: potency is read from the fitted curve at half-maximal effect. As to activity change, negative = inhibition: series mostly up to about 120 µM. The gist of the method: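 Enzyme and proluciferin substrate were first combined with test chemical for 10 min at room temperature. Adding NADPH regeneration solution started a 1 h reaction, stopped with luciferin detection reagent and read by luminescence 20 min later.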

Test [5] addresses Cytochrome P450 2C19 (Homo sapiens) (UniProt P33261). Nature of the test: Cytochrome P450 Family 2 Subfamily C Member 19 (CYP2C19) small molecule antagonists: luciferase reporter qHTS assay (AID 1671197). Also: nearly all actives have a fitted effect of over 65% in size. Also: potency is read from the fitted curve at half-maximal effect. As to activity change, negative = inhibition: series mostly up to about 120 µM. The method, boiled down: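 CYP2C19 P450-Glo, 1536-well qHTS. Cpd + enzyme/proluciferin substrate 10 min RT; + NADPH regen, 37C 1 h; stop with luciferin detection reagent, 20 min RT, luminescence (RLU). Pos ctrl ketoconazole.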

Test [6] concerns the target Cytochrome P450 2C9 (Homo sapiens) (UniProt P11712). Nature of the test: Cytochrome P450 Family 2 Subfamily C Member 9 (CYP2C9) small molecule antagonists: luciferase reporter qHTS assay (AID 1671198). Also: nearly all actives have a fitted effect of over 50% in size. Also: potency is read from the fitted curve at half-maximal effect. As to activity change, negative = inhibition: series mostly up to about 120 µM. The method, boiled down: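 P450-Glo proluciferin substrate with CYP2C9 enzyme; 10 min RT preincubation, then NADPH regeneration 1 h at 37C; luciferin detection reagent 20 min RT, luminescence in relative luminescence units.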

Test [7] has as its target Cytochrome P450 1A2 (Homo sapiens) (UniProt P05177). Nature of the test: Cytochrome P450 Family 1 Subfamily A Member 2 (CYP1A2) small molecule antagonists: luciferase reporter qHTS assay (AID 1671199). Also: nearly all actives have a fitted effect of over 50% in size. Also: potency is read from the fitted curve at half-maximal effect. As to activity change, negative = inhibition: series mostly up to about 120 µM. The gist of the method: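 Compounds were incubated with CYP1A2 and a luminogenic proluciferin substrate for 10 min at room temperature before the reaction was started with NADPH regeneration solution. After 1 h, detection reagent was added and light output, proportional to CYP activity, was recorded.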

Test [8] deals with Voltage-gated inwardly rectifying potassium channel KCNH2 (Homo sapiens) (UniProt Q12809). Nature of the test: Human Ether-a-go-go-Related Gene (hERG) channel small molecule antagonists: fluorescence cell-based qHTS assay (AID 1671200). Also: nearly all actives have a fitted effect of over 50% in size. Also: potency is read from the fitted curve at half-maximal effect.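 As to activity change, negative = inhibition: hERG-expressing U2OS cells given a thallium stimulus after FluxOR II dye loading; series mostly up to about 77 µM.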 The method, boiled down: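 Kinetic two-minute fluorescence traces, sampled at 1 s, were collected following thallium stimulus of U2OS cells (1000 per well) that had been cultured overnight at 37 C and loaded with FluxOR II.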
Sequence of Voltage-gated inwardly rectifying potassium channel KCNH2 (Homo sapiens) (Q12809 whole entry, looked up): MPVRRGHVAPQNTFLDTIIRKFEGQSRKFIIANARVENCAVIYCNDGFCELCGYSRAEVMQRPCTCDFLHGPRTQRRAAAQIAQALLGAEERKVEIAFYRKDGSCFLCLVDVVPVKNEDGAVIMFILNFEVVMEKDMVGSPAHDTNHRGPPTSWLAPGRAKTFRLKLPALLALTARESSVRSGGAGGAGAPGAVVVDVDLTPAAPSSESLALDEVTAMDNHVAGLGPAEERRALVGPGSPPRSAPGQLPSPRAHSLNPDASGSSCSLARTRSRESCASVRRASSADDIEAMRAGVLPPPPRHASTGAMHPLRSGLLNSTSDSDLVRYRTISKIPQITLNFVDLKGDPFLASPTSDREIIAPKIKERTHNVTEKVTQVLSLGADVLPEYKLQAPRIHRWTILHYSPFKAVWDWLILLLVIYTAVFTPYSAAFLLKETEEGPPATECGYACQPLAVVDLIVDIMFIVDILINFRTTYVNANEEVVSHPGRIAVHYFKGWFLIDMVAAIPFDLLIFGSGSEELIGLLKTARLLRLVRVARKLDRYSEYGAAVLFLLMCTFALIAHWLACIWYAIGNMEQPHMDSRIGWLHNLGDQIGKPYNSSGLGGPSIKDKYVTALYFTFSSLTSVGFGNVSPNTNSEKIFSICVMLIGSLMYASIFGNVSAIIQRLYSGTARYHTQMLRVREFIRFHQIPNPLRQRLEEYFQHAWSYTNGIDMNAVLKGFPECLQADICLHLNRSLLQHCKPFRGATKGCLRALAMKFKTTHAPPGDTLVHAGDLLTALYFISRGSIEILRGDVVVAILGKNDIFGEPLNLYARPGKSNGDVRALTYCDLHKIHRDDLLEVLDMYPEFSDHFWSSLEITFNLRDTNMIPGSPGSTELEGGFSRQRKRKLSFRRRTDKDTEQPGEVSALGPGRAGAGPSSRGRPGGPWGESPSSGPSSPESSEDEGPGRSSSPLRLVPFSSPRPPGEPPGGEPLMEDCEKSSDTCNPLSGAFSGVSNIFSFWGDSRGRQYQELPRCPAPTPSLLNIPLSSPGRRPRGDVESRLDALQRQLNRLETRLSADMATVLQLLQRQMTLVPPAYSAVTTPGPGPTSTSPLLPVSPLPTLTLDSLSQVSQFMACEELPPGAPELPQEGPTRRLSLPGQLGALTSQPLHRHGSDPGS

Test [9] has as its target Cytochrome P450 3A4 (Homo sapiens) (UniProt P08684). Nature of the test: Cytochrome P450 Family 3 Subfamily A Member 4 (CYP3A4) small molecule antagonists: luciferase reporter qHTS assay (AID 1671201). Also: nearly all actives have a fitted effect of over 50% in size. Also: potency is read from the fitted curve at half-maximal effect. As to activity change, negative = inhibition: series mostly up to about 120 µM. The gist of the method: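 Proluciferin-to-luciferin conversion by CYP3A4, NADPH-regenerated, 1 h RT; luminescence read as RLU. Ketoconazole as control.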
A short description of test [10]: Caspase-3/7 induction in CHO-K1 cells by small molecules, qHTS cell viability counter screen (AID 1346979). Also: nearly all actives have a fitted effect of over 35% in size. Also: potency is read from the fitted curve at half-maximal effect. The method, boiled down: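 CellTiter-Fluor viability check, qHTS format: wild-type CHO-K1, 16hr compound treatment, 1hr reagent incubation, fluorescence read.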
Test [11] has as its target Nuclear receptor subfamily 1 group I member 2 (Homo sapiens) (UniProt O75469). Nature of the test: CYP3A4 induction through human pregnane X receptor (PXR) by small molecules, qHTS assay (AID 1346984). Also: nearly all actives have a fitted effect of over 40% in size. The method, boiled down:
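Quantitative HTS in DPX-2 cells, i.e. HepG2 transfected with PXR response element and CYP3A4-promoter luciferase. Compounds in DMSO incubated 24hr at 37C; then P450-Glo CYP3A4 substrate, 3uM final, 3hr; One-Glo luminescence.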

Test [12] has the same target. Nature of the test: Human pregnane X receptor (PXR) activation by small molecules, qHTS assay (AID 1346985). Also: nearly all actives have a fitted effect of over 40% in size. The method, boiled down:
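DPX-2 cells (HepG2 co-transfected with a PXR response element and a CYP3A4-promoter luciferase construct) were seeded at 2,000 per well, rested 5 hr at 37C, then exposed to DMSO-dissolved compounds for 24 hr. Activation was read as luciferase luminescence.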

Several values for one entry are separate records, joined by “and”; a condition that tells them apart may be missing. Equal values may be shown once. Records with an inconclusive call do not appear. Some structures have more than one record in an assay (separate samples or runs), and their calls can disagree. Activity calls are given as the source filed them. Calls follow the shape of the dose curve; as a rule, active = well fitted curve in the direction sought with a large enough effect in the repeat runs; inconclusive = weak or mixed curves; inactive = no such curve, though single readings can be large; an effect the other way counts as inactive or inconclusive.
% is scaled to controls: 0 for no effect and ±100 for the full control effect.

Sequence of Cytochrome P450 2D6 (Homo sapiens) (P10635 whole entry, looked up): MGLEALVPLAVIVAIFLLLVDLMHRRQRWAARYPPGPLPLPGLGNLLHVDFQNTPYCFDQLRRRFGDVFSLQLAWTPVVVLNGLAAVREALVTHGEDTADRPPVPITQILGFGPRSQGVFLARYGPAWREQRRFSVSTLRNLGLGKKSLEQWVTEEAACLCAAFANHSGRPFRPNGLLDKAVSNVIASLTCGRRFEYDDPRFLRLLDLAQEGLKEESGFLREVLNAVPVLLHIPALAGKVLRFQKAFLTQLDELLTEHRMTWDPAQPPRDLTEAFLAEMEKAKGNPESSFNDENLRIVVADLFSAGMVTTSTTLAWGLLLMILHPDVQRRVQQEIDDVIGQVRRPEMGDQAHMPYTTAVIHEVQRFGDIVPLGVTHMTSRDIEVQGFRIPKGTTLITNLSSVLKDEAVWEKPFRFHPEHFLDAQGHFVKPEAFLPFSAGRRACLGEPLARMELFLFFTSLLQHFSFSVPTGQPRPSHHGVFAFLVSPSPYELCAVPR
Sequence of Cytochrome P450 2C19 (Homo sapiens) (P33261 whole entry, looked up): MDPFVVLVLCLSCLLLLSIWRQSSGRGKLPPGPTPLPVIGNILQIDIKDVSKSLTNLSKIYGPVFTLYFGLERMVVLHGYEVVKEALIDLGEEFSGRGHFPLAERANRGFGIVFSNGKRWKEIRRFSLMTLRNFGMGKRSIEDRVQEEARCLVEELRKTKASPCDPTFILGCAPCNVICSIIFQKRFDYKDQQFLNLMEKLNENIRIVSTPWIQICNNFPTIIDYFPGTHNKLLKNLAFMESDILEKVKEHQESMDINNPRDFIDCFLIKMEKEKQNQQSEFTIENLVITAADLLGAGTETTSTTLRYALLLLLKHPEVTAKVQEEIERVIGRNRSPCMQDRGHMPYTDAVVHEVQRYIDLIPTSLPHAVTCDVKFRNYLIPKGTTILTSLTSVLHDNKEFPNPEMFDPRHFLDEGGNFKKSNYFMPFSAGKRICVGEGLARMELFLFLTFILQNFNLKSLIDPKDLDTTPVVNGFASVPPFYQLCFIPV
Sequence of Cytochrome P450 2C9 (Homo sapiens) (P11712 whole entry, looked up): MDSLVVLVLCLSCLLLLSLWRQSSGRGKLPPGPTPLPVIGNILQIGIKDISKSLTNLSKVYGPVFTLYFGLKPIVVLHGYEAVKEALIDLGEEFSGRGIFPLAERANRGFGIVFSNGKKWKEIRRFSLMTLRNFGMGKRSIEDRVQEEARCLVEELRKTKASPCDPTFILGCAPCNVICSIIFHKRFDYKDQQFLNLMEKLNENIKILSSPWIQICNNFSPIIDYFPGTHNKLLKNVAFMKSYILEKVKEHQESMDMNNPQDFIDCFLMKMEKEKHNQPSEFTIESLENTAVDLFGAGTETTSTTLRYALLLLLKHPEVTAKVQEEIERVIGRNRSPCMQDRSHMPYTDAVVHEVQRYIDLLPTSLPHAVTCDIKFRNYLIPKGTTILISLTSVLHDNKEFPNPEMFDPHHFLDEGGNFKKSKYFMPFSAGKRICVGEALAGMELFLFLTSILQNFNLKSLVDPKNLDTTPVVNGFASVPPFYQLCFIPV
Sequence of Cytochrome P450 3A4 (Homo sapiens) (P08684 whole entry, looked up): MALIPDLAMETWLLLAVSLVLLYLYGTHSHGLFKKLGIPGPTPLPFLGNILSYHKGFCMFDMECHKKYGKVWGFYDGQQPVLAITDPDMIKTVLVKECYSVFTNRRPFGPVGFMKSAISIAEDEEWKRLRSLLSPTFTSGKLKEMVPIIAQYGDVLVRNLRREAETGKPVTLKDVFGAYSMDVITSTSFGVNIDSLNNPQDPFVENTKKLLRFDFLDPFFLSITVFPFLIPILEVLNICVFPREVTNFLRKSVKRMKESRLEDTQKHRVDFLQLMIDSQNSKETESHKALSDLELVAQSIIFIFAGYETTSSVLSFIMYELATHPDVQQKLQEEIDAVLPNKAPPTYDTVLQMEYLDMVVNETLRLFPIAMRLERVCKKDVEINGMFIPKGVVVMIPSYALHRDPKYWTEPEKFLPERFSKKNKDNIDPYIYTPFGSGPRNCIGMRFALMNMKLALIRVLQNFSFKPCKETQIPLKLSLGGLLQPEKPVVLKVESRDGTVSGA
Sequence of Cytochrome P450 1A2 (Homo sapiens) (P05177 whole entry, looked up): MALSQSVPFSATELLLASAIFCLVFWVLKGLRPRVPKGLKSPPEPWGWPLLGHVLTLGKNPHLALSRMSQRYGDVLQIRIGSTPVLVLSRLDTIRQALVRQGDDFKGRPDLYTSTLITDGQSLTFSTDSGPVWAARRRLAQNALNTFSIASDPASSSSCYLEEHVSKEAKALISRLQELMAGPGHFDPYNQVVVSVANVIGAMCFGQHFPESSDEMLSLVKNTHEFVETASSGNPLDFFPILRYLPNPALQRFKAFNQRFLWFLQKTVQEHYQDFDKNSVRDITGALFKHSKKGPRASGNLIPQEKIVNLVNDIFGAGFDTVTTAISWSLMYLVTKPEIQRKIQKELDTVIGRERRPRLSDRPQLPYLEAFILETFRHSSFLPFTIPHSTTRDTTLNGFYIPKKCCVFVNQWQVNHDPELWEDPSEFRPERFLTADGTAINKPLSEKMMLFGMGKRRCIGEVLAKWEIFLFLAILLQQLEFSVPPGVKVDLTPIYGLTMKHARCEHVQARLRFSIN

For the compound `O=C(c1ccccc1)c1ccc(O)cc1O`, the Potency result in test [1], in [2] and in [8] was “inactive” in each case. Further, the Potency is 62.3 µM (active) and 61.1 µM (active) in test [3]; 8.12 µM (active) and 20 µM (active) in test [4]; 9.11 µM (active) and 22.4 µM (active) in [5]; 57.5 µM (active) and 39.9 µM (active) in test [6]; 25.7 µM (active) and 31.7 µM (active) in test [7]; 14.4 µM (active) and 25.2 µM (active) in test [9].
For `CCC(C)OC(=O)c1ccc(O)cc1` (stereo not given), the Potency entry in test [10], in test [1], in test [2], in test [8] and in test [9] was “inactive” throughout. Besides, the Potency was 69 µM (active) and 54.5 µM (active) in [3]; 63.3 µM (active) in test [4]; 35.8 µM (active) and 25.2 µM (active) in test [5]; 20.1 µM (active) and 35.6 µM (active) in test [7].
Consider `Brc1cc(Oc2cc(Br)c(Br)c(Br)c2Br)c(Br)c(Br)c1Br`, for which the Potency result in [10], in [1], in [2], in test [4], in test [7] and in [8] was “inactive” throughout. Also, in [9], the Potency entry was “inactive”. The Potency in [3] was 9.73 µM (active); in [5], 10.1 µM (active) and inactive.
Turning to `c1cc(-c2ccncc2)ccn1`, the Potency result in test [10], in [1], in test [2], in test [3], in test [8] and in test [9] was “inactive” throughout. In addition, the Potency in test [5] was 35.9 µM (active); in test [6], 40.3 µM (active) and 35.6 µM (active); in [7] it was 40.3 µM (active) and 35.6 µM (active).
For the compound `O=CCCCC=O`, the Potency entry in test [10], in test [1], in test [2], in test [3], in [11] and in [12] was “inactive” in each case. The Potency result in [4], in test [5], in test [6], in [7], in test [8] and in test [9] was “inactive” in each case.
For the compound `Nc1ncn([C@@H]2O[C@H](CO)[C@@H](O)[C@H]2O)c(=O)n1`, the Potency in [10] was 2.17 µM (active) and 2.98 µM (active); in test [2], 1.72 µM (active) and 2.98 µM (active); in test [3] it was 4.33 µM (active) and 10.6 µM (active). The Potency result in test [1], in test [11], in test [12], in test [4], in [6] and in test [7] was “inactive” throughout. Besides, the Potency entry in [8] and in [9] was “inactive” each time.
Take `Cc1ccc(C(=O)c2cc(O)c(O)c([N+](=O)[O-])c2)cc1`: the Potency in test [10] and in test [2] was 43.3 µM (active) in each case. In addition, the Potency entry in test [1], in test [4], in test [5], in test [7] and in [8] was “inactive” each time.
Take `CN1C(C(=O)Nc2ccccn2)=C(O)c2ccccc2S1(=O)=O`: the Potency result in test [10], in test [1], in test [2], in test [11], in test [12] and in test [5] was “inactive” each time. The Potency entry in test [7], in [8] and in [9] was “inactive” each time. The Potency in test [4] was 40.3 µM (active) and inactive; in test [6], 12.7 µM (active) and 13.8 µM (active).
Regarding `NNc1ccc(C(=O)O)cc1`, the Potency result in [10], in [1], in [2], in [8] and in test [9] was “inactive” each time. Further, the Potency is 43.9 nM (active) and 27.6 nM (active) in test [3]; 32.1 µM (active) and 40.3 µM (active) in test [5]; 10.2 µM (active) in test [6]; 32.1 µM (active) and 32 µM (active) in [7].
For the compound `O=C(Nc1ccc([N+](=O)[O-])cc1Cl)c1cc(Cl)ccc1O`, the Potency is 2.17 µM (active) and 2.59 µM (active) in test [10]; 686 nM (active) and 291 nM (active) in test [3]; 25.2 µM (active) in test [6]; 20 µM (active) in [7]. The Potency entry in test [1], in [4] and in [8] was “inactive” each time. Further, the activity change, negative = inhibition in [5] is -2.19% [at 23.6 µM] (inactive); in [7] it was -15.9% [at 23.6 µM] (inactive).
In the case of `COC(=O)C1=C(C)NC(C)=C(C(=O)OCCN(C)Cc2ccccc2)C1c1cccc([N+](=O)[O-])c1` (stereo not given), the Potency in [10] was 30.5 µM (active) and 26.6 µM (active); in test [2], 48.3 µM (active) and 26.6 µM (active); in test [8], 10.9 µM (active) and 8.49 µM (active). The Potency entry in test [1] and in [7] was “inactive” in each case.
